Test results as given in article PMC7862700, “An all-to-all approach to the identification of sequence-specific readers for epigenetic DNA modifications on cytosine”.

Tests used:
Assay in all cases: DAPPL (digital affinity profiling via proximity ligation, sequencing); 10 mM Tris-HCl pH 7.5, 50 mM NaCl, 1 mM DTT, 4% glycerol, room temperature, 30 min; GST-TFs on glutathione beads, 16-mer random dsDNA library, 0.1% formaldehyde crosslink after washing; high values mean tight binding
FLI1 = biological target: T1, FLI1 (Homo sapiens, UniProt Q01543 1-452); conditions: protein: recombinant; tags: N-terminal GST; dsDNA, one strand shown
T1 sequence: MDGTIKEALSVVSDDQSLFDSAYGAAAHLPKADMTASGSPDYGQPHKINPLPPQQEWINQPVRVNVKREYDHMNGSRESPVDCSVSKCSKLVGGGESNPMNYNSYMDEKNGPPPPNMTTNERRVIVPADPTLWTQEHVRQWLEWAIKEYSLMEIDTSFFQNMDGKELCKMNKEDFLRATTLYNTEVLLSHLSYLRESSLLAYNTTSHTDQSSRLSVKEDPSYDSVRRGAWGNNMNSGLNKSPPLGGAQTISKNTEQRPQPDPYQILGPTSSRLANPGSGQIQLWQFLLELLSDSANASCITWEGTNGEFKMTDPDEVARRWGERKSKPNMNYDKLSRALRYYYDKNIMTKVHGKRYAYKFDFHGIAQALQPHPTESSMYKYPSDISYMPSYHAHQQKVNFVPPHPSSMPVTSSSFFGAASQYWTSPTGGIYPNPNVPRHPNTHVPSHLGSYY
Outline: (§1)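 Each value of binding signal is a hexamer's read frequency for a factor divided by the same hexamer's frequency in the tag-only sample. Barcoded, bead-captured GST fusions of human transcription factors made in yeast were pooled with that sample and incubated with 200 nmole of a random double-stranded 16-mer DNA library in Tris/NaCl/DTT/glycerol buffer at room temperature for 30 min. Washing, 0.1% formaldehyde crosslinking, proximity ligation, PCR and Illumina NextSeq500 sequencing followed.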

ELK1 = biological target: T2, ELK1 (Homo sapiens, UniProt P19419 1-428); conditions: protein: recombinant; tags: N-terminal GST; dsDNA, one strand shown
T2 sequence: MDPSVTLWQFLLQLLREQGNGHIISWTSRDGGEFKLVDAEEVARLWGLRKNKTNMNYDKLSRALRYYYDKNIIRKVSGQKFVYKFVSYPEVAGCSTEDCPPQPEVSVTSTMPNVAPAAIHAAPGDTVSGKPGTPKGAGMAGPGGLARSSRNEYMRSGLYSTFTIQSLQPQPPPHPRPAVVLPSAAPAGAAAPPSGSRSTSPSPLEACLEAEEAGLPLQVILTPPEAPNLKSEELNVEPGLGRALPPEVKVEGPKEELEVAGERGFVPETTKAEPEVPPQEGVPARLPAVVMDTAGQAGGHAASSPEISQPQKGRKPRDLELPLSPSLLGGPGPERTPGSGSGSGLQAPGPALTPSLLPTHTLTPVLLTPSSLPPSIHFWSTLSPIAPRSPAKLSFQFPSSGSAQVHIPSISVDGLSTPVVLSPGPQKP
Outline: as §1

GABPA = biological target: T3, GABPA (Homo sapiens, UniProt Q06546 1-454); conditions: protein: recombinant; tags: N-terminal GST; dsDNA, one strand shown
T3 sequence: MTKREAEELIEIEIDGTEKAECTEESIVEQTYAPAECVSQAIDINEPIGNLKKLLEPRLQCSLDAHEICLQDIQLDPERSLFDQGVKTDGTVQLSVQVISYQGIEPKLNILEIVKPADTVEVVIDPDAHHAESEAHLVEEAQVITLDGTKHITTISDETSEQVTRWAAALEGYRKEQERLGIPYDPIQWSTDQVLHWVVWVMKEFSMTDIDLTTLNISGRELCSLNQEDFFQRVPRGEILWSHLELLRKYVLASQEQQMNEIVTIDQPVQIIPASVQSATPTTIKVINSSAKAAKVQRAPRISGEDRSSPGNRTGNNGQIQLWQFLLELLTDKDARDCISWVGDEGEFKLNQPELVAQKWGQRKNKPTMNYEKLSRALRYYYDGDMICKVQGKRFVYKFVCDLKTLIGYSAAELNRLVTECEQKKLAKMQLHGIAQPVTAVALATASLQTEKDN
Outline: as §1

ERG = biological target: T4, ERG (Homo sapiens, UniProt P11308 1-479); conditions: protein: recombinant; tags: N-terminal GST; dsDNA, one strand shown
T4 sequence: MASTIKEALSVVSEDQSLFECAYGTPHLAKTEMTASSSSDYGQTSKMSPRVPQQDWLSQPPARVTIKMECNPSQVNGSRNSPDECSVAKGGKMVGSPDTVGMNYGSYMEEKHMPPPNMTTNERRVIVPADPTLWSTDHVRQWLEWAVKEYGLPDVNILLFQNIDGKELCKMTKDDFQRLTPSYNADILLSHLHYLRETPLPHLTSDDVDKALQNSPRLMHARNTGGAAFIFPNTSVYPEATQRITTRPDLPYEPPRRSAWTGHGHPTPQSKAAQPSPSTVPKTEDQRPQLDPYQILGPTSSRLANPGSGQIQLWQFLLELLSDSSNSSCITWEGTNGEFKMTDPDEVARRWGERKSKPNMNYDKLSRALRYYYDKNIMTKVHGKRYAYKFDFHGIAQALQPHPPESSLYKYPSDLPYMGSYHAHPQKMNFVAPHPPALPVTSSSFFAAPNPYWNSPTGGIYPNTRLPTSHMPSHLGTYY
Outline: as §1

ELF1 = ELF1 (Homo sapiens, UniProt P32519 1-619); conditions: protein: recombinant; tags: N-terminal GST; dsDNA, one strand shown
Chain of ELF1 (P32519 whole entry): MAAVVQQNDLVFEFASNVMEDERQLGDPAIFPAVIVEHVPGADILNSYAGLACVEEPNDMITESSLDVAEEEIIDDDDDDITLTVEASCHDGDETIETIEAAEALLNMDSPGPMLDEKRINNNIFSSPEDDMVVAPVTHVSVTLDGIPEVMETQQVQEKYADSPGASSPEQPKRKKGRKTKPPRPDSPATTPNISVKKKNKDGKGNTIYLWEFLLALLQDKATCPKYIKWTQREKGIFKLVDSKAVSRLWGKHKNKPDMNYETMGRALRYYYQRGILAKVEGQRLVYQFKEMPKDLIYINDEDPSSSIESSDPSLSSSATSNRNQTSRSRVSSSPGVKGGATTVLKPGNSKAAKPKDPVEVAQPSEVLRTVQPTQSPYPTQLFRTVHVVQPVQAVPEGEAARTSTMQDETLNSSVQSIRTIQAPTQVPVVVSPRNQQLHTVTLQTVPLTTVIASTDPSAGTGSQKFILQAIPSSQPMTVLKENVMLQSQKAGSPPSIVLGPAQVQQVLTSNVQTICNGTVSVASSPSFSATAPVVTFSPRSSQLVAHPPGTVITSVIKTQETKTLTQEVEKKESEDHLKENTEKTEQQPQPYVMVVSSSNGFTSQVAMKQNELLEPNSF
Outline: as §1

EHF = biological target: T5, EHF (Homo sapiens, UniProt Q9NZC4 1-300); conditions: protein: recombinant; tags: N-terminal GST; dsDNA, one strand shown
T5 sequence: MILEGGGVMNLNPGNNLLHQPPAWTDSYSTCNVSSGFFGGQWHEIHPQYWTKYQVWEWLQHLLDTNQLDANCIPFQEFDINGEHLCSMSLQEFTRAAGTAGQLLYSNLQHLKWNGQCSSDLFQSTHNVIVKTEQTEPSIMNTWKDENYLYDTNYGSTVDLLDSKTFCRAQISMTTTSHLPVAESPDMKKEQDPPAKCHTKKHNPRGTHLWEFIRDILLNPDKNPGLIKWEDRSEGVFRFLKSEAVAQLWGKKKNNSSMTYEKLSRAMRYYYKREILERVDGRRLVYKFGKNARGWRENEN
Outline: as §1

SPI1 = SPI1 (Homo sapiens, UniProt P17947 1-270); conditions: protein: recombinant; tags: N-terminal GST; dsDNA, one strand shown
Outline: as §1

SPIB = SPIB (Homo sapiens, UniProt Q01892 1-262); conditions: protein: recombinant; tags: N-terminal GST; dsDNA, one strand shown
Chain of SPIB (Q01892 whole entry): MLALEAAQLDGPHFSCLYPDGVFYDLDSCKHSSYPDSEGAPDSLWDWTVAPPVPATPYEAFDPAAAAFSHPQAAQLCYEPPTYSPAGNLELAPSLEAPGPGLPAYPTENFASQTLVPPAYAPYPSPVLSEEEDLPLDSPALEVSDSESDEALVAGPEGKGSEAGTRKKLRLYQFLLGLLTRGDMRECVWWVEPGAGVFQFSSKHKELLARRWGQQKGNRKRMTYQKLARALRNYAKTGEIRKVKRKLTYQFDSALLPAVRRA
Outline: as §1

ELK3 = biological target: T6, ELK3 (Homo sapiens, UniProt P41970 1-407); conditions: protein: recombinant; tags: N-terminal GST; dsDNA, one strand shown
T6 sequence: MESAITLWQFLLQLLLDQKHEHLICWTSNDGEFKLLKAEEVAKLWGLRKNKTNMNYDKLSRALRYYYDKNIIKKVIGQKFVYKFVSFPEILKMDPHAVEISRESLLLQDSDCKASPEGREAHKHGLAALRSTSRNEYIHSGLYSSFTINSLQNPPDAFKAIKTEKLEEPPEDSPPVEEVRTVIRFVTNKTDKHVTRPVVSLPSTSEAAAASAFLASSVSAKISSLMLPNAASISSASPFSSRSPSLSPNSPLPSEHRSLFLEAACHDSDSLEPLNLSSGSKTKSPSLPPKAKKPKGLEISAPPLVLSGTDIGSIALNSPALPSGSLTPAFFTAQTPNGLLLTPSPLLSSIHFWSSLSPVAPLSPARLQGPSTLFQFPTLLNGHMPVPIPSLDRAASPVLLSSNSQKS
Outline: as §1

FEV = biological target: T7, FEV (Homo sapiens, UniProt Q99581 1-238); conditions: protein: recombinant; tags: N-terminal GST; dsDNA, one strand shown
T7 sequence: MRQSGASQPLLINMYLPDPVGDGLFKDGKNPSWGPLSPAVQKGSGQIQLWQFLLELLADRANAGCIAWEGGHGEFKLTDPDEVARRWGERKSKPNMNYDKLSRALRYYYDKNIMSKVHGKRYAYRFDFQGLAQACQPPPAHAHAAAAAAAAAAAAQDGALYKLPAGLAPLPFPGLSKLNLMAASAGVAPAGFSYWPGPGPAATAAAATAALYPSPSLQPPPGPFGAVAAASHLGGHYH
Outline: as §1

ETV5 = ETV5 (Homo sapiens, UniProt P41161 1-510); conditions: protein: recombinant; tags: N-terminal GST; dsDNA, one strand shown
Chain of ETV5 (P41161 whole entry): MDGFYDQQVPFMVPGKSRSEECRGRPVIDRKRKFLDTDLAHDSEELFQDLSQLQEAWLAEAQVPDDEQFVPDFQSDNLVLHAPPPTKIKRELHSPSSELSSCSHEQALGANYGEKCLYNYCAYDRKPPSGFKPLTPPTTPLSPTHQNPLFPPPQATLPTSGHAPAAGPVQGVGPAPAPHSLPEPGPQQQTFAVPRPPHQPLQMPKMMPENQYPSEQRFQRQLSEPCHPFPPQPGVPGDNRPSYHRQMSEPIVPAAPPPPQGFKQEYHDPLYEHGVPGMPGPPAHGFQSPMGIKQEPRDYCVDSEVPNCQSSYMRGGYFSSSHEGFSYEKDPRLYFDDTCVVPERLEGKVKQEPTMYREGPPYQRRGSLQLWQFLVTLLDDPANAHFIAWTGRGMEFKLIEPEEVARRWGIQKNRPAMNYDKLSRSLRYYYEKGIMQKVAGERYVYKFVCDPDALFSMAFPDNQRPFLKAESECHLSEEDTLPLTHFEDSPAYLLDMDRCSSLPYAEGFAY
Outline: as §1

HSF1 = HSF1 (Homo sapiens, UniProt Q00613 1-529); conditions: protein: recombinant; tags: N-terminal GST; chain copies: 3; dsDNA, one strand shown
Chain of HSF1 (Q00613 whole entry): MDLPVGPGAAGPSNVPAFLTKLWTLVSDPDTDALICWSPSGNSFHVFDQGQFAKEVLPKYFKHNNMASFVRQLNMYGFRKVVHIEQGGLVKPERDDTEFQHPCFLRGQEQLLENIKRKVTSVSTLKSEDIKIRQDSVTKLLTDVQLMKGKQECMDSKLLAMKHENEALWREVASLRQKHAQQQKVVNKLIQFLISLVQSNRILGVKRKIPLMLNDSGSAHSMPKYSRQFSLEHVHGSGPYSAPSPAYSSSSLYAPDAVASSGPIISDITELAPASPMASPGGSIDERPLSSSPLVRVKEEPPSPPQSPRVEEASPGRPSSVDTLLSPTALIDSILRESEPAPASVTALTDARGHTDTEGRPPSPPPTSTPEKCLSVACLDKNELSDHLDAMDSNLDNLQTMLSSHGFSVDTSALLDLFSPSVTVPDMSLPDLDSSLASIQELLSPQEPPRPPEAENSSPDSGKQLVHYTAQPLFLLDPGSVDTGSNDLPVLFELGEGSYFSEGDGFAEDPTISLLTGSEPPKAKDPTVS
Outline: as §1

SPIC = biological target: T8, SPIC (Homo sapiens, UniProt Q8N5J4 1-248); conditions: protein: recombinant; tags: N-terminal GST; dsDNA, one strand shown
T8 sequence: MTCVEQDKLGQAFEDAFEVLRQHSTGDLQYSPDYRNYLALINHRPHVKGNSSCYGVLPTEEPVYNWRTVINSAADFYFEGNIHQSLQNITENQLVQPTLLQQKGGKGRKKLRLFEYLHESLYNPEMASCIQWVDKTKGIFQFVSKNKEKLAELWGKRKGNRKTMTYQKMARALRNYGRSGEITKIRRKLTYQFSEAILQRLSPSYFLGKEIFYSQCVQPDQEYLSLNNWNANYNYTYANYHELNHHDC
Outline: as §1

ELF4 = ELF4 (Homo sapiens, UniProt Q99607 1-663); conditions: protein: recombinant; tags: N-terminal GST; dsDNA, one strand shown
Chain of ELF4 (Q99607 whole entry): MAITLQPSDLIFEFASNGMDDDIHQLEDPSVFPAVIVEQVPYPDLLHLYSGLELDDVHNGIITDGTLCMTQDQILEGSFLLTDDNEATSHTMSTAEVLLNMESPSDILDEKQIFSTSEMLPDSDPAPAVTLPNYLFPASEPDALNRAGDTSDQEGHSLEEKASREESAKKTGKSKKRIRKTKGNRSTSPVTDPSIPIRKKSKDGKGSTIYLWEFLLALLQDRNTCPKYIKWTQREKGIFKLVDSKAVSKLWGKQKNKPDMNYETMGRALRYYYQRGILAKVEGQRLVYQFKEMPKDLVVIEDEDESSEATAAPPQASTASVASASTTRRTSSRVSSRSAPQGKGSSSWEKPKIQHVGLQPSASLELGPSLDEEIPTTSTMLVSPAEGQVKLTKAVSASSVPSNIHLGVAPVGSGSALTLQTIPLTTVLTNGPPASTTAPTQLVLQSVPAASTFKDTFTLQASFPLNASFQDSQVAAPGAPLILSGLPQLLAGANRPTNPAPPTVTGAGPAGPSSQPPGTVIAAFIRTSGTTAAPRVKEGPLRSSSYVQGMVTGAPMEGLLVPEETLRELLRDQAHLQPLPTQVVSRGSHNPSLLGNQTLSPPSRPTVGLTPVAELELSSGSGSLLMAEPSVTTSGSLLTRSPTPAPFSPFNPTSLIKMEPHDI
Outline: as §1

ELK4 = biological target: T9, ELK4 (Homo sapiens, UniProt P28324-2 1-405); conditions: protein: recombinant; tags: N-terminal GST; dsDNA, one strand shown
T9 sequence: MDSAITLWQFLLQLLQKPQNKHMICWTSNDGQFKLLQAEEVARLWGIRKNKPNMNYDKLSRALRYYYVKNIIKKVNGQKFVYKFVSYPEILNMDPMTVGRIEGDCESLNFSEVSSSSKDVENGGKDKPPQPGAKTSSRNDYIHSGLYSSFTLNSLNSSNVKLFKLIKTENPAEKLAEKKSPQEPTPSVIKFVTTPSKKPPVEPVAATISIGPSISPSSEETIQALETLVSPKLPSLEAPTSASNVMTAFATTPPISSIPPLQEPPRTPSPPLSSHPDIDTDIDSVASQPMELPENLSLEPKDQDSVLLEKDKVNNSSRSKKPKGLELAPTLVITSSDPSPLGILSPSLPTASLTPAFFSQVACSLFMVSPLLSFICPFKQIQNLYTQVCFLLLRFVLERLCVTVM
Outline: as §1

ETV2 = biological target: T10, ETV2 (Homo sapiens, UniProt O00321 1-342); conditions: protein: recombinant; tags: N-terminal GST; dsDNA, one strand shown
T10 sequence: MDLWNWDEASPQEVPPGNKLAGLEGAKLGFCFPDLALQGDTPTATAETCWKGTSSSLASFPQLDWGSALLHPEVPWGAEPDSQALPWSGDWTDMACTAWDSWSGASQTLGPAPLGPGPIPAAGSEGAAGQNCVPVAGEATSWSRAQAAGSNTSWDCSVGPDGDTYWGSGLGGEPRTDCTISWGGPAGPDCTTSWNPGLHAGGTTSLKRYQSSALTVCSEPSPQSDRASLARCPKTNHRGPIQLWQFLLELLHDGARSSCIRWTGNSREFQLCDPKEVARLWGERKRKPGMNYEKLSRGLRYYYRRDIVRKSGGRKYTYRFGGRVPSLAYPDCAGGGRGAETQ
Outline: as §1

ELF3 = biological target: T11, ELF3 (Homo sapiens, UniProt P78545 1-371); conditions: protein: recombinant; tags: N-terminal GST; dsDNA, one strand shown
T11 sequence: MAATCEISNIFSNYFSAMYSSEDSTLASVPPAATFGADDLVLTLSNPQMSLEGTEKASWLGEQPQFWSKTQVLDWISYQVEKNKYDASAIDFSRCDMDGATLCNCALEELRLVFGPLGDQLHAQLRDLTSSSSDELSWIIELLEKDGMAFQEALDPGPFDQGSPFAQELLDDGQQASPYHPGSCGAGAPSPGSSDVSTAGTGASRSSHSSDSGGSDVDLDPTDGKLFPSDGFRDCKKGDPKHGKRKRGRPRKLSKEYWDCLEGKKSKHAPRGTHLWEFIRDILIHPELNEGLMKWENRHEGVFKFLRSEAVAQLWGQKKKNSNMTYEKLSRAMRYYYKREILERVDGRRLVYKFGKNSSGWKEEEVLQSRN
Outline: as §1

CRX = CRX (Homo sapiens, UniProt O43186 1-299); conditions: protein: recombinant; tags: N-terminal GST; dsDNA, one strand shown
Chain of CRX (O43186 whole entry): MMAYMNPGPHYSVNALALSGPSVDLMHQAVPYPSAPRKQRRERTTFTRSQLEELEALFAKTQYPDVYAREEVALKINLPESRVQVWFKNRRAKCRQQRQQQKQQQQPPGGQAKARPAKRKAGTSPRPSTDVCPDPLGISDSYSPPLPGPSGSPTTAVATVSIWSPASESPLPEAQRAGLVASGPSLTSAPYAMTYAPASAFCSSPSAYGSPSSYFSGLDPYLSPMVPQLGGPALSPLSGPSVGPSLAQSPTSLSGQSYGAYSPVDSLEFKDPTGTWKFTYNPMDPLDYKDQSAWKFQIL
Outline: as §1

ETV1 = ETV1 (Homo sapiens, UniProt P50549 1-477); conditions: protein: recombinant; tags: N-terminal GST; dsDNA, one strand shown
Chain of ETV1 (P50549 whole entry): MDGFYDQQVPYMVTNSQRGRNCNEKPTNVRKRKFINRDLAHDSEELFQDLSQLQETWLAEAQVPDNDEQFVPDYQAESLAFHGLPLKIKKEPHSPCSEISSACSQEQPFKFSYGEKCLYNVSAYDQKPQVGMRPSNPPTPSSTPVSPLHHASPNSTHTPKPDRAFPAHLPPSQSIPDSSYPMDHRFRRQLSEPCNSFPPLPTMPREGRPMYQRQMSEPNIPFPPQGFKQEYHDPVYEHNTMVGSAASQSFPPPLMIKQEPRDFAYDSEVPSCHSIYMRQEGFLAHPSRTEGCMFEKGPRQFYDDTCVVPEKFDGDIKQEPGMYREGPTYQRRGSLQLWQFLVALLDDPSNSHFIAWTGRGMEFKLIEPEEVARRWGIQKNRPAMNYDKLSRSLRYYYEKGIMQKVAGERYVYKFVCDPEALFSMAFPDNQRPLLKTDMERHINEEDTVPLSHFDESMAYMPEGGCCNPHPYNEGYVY
Outline: as §1

CCTTGA
binding signal (FLI1): 1.26 fold enrichment (6-mer frequency, TF over GST control) | binding signal (ELK1): 1.26 fold enrichment (6-mer frequency, TF over GST control) | binding signal (GABPA): 1.24 fold enrichment (6-mer frequency, TF over GST control) | binding signal (ERG): 1.27 fold enrichment (6-mer frequency, TF over GST control) | binding signal (ELF1): 1.25 fold enrichment (6-mer frequency, TF over GST control) | binding signal (EHF): 1.23 fold enrichment (6-mer frequency, TF over GST control) | binding signal (SPI1): 1.17 fold enrichment (6-mer frequency, TF over GST control) | binding signal (SPIB): 1.24 fold enrichment (6-mer frequency, TF over GST control) | binding signal (ELK3): 1.4 fold enrichment (6-mer frequency, TF over GST control) | binding signal (FEV): 1.19 fold enrichment (6-mer frequency, TF over GST control) | binding signal (ETV5): 1.25 fold enrichment (6-mer frequency, TF over GST control) | binding signal (HSF1): 1.07 fold enrichment (6-mer frequency, TF over GST control) | binding signal (SPIC): 1.27 fold enrichment (6-mer frequency, TF over GST control) | binding signal (ELF4): 1.22 fold enrichment (6-mer frequency, TF over GST control) | binding signal (ELK4): 1.22 fold enrichment (6-mer frequency, TF over GST control) | binding signal (ETV2): 1.11 fold enrichment (6-mer frequency, TF over GST control) | binding signal (ELF3): 1.26 fold enrichment (6-mer frequency, TF over GST control) | binding signal (CRX): 1.16 fold enrichment (6-mer frequency, TF over GST control) | binding signal (ETV1): 1.17 fold enrichment (6-mer frequency, TF over GST control)
